EPAC2 ag – EPAC2 (human) agonism; Q8WZA2; EPAC2 activation, biochemical qHTS; response scale: 100% = 6.5 mM cAMP response; Potency, µM (top dose mostly 154 µM), actives largely listed as activators; hit rate 0.079% among 360,000; further: nearly all actives have a fitted effect of over 50% in size
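Compounds were added across a concentration range to EPAC2 (100 nM), RAP1B-BODIPY-GDP (250 nM) and GDP (50 uM). After 5 min at room temperature, fluorescence was recorded at 5-min intervals for 30 min.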
EPAC2 antagonist – blocks human EPAC2 exchange factor. Q8WZA2. EPAC2 GEF exchange of Rap1B-BODIPY-GDP, fluorescence. Potency, µM (titrated, usually from 114 µM), most hits filed as inhibitors. hit rate 0.18% among 360,000. AID 720708; further: nearly all actives have a fitted effect of over 45% in size
EPAC1 antagonist – EPAC1 (human) antagonism. O95398. EPAC1 GEF assay, Rap1b-BODIPY-GDP exchange fluorescence. Potency, µM (doses to about 115 µM), most hits filed as inhibitors. hit rate 0.14% among 360,000. AID 720709; further: nearly all actives have a fitted effect of over 50% in size
EPAC1 agonist – EPAC1 (human) agonism. O95398. AID 720707. EPAC1 agonist qHTS, biochemical assay; response scale: 100% = response to 6.5 mM cAMP. Potency, µM (top dose mostly 154 µM), hits mostly activators. hit rate 0.073% among 360,000; further: nearly all actives have a fitted effect of over 60% in size
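Nucleotide exchange assay: 100 nM EPAC1 with 250 nM Rap1B loaded with BODIPY-GDP and 50 uM GDP, room temperature. Fluorescence (480/540 nm) read every 5 min for 30 min; signal change normalized to 6.5 mM cAMP as full agonist.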
KCNH2 3.1 block – blocks the human KCNH2 3.1 channel isoform | hit rate 0.95% among 340,000 | AID 720553 | activity change, % (tested at about 1.8 µM) | U2OS KCNH2 3.1, thallium flux FluxOr; active compounds read low;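 active means maximum activity change below -70%; inconclusive means maximum activity change from -70% to -50%; inactive means maximum activity change above -50%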;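 further: thallium influx rate constant from kinetic fluorescence after stimulation buffer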
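Normalized rate constant (relative to positive and negative DMSO controls) derived from a 2 min kinetic fluorescence read after stimulation; U2OS cells expressing the 3.1 isoform via virus at 1.77 x 10^8 /mL.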
KCNH2 WT inh – inhibitors of human wildtype KCNH2 potassium channel; activity change, % at 1.84 µM; Q12809; U2OS, BacMam KCNH2, thallium flux FluxOr; active compounds read low; hit rate 0.37% among 340,000;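 active means maximum activity change below -70%; inconclusive means maximum activity change between -70% and -50%; inactive means maximum activity change above -50%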
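U2OS cells transduced with wild-type KCNH2 virus are loaded with FluxOr dye for 45 min, and thallium flux is measured in kinetic reads before and after stimulation buffer. Rate constants are normalized to DMSO controls.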
Hits are given with their value; i = inactive; ? = inconclusive; nt = no result given. The list is not random: actives were taken first. Their share in the collection is about 1.4%. Unless noted, the call rests on the fitted dose curve; in most records, active means well fitted curve in the direction sought with a large enough effect; inconclusive means small, poorly fitted or top-dose-only effect, or another doubt; inactive means no such curve, though single readings can be large; an effect the other way counts as inactive or inconclusive.

SMILES	EPAC2 ag	EPAC2 antagonist	EPAC1 antagonist	EPAC1 agonist	KCNH2 3.1 block	KCNH2 WT inh
CC(=O)C(Cc1ccccc1)NC(=O)CN(C)Cc1ccccc1Cl (stereo not given)	i	i	i	i	i	i
COc1cc(/C=N\NC(=O)c2ccc(-c3ccccc3)cc2)ccc1OCC(N)=O	i	i	i	i	nt	i
O=C(N/N=C/c1ccc(-c2ccccc2Cl)o1)c1ccccc1	i	i	i	i	i	i
O=S(=O)(/C=C/C=C/S(=O)(=O)c1ccccc1)c1ccccc1	i	i	?	i	?	i
CC(C)NC(=O)C1(C)CCCN1C(=O)c1ccc2c(c1)C(C)(C)CCC2(C)C (stereo not given)	i	i	i	i	nt	nt
Cc1ccc(/C([O-])=C(/C(=S)NCc2ccccc2)[n+]2cccc(CO)c2)cc1[N+](=O)[O-]	i	i	i	i	i	-74
O=C(c1cc2ccccc2oc1=O)N(Cc1cccs1)C1CCS(=O)(=O)C1 (stereo not given)	i	i	i	i	-163	-174
CN(C(=O)c1cncc(Br)c1)C1C2CC3CC(C2)CC1C3 (stereo not given)	i	i	i	i	i	i
CN1CCC(N(C)CC(=O)Nc2cccc(Oc3ccccc3)c2)CC1	i	i	i	i	-95	i
CCOC(=O)c1c(N)nn(C(C)=O)c1-c1ccccc1	i	i	i	i	-73	i
CN(C)c1ccc2nc3ccc(=[N+](C)C)cc-3sc2c1	i	i	i	i	i	i
CCCCN(C)C(=O)c1nc2ccccn2c1CN1CCN(c2ncccn2)CC1	i	i	i	i	i	i
COc1ccc(S(=O)(=O)N2CCN(C(=O)c3ccco3)CC2)c(C)c1C	i	i	i	i	i	i
COCCNC(=O)c1ccc(N2CC3CC(C2)c2cccc(=O)n2C3)c(NC(=O)c2ccc(F)cc2)c1 (stereo not given)	i	i	i	i	i	i
Cc1ccc(F)c(S(=O)(=O)NC(=O)C2(C)CCN2C(=O)C2(c3ccc(Cl)cc3)CCC2)c1 (stereo not given)	i	45µM	i	i	nt	nt
NC(c1ccncc1)c1ccc(Cl)cc1 (stereo not given)	i	i	i	i	i	i
COc1ccc(/C=C/C(=O)Nc2ccc(OC)cc2[N+](=O)[O-])cc1	i	i	i	i	-85	i
Cc1ccc(Nc2nc(N)nc(CN3CCN(Cc4ccc5c(c4)OCO5)CC3)n2)cc1C	i	i	i	i	-104	?
CC1(Cc2ccccc2OC(F)(F)F)C(=O)Nc2ccc(OC(F)(F)F)cc21 (stereo not given)	i	?	?	i	nt	nt
CCCCCOc1ccc(/C=c2\sc3nc(=O)c(-c4ccccc4)nn3c2=O)cc1OC	i	i	i	i	i	i
CN(CC(=O)Nc1ccc(Cl)c(Cl)c1)C(=O)CC1OC(=O)c2ccccc21 (stereo not given)	i	i	i	i	i	i
COC(=O)CCC(=O)NC(=S)Nc1ccc(S(=O)(=O)Nc2cc(OC)nc(OC)n2)cc1	i	i	i	i	i	i
Cc1ccc(Cl)cc1N1CCN(S(=O)(=O)c2ccc3c(c2)CC(=O)N3C)CC1	i	i	i	i	i	i
N#Cc1c(N2CCN(C(=O)c3ccccc3Cl)CC2)nc(-c2ccccc2)c2c1CCCC2	i	i	i	i	i	-283
c1ccc(-c2nc3ccccc3[nH]2)cc1	i	i	i	i	i	i
SMILES	EPAC2 ag	EPAC2 antagonist	EPAC1 antagonist	EPAC1 agonist	KCNH2 3.1 block	KCNH2 WT inh
CCN1/C(=C/C=C/c2sc3ccccc3[n+]2CC)Sc2ccccc21	i	i	i	i	i	i
Cc1cccc(C)c1NC(=S)NC(C)CCc1ccccc1 (stereo not given)	i	i	i	i	i	i
N#CC(C#N)=C1C=C2C=C(N3CCOCC3)CCC2CC1 (stereo not given)	56µM	i	i	?	i	i
COc1ccccc1Cc1c(-c2cccc(Cl)c2)nc2ccc(C)cn12	i	i	i	i	nt	nt
O=C(Nc1ccnn1C1CCN(CCCC2CCCC2)CC1)c1ccccc1Cl	i	i	i	i	-106	-93
Cc1cc2c(cc1C)-n1nnnc1C(N(Cc1ccccc1)Cc1ccccc1)C(=O)N2 (stereo not given)	i	i	i	i	nt	nt
CCN1CCN(C(c2cccs2)C(C)NS(=O)(=O)c2ccc(C)cc2)CC1 (stereo not given)	i	i	i	i	-76	nt
Cc1noc(/C=C/c2ccc(-c3ccccc3Cl)o2)c1[N+](=O)[O-]	100µM	i	i	i	i	i
CCn1ncc(CN2CCC(C(=O)Nc3cccc(-c4cccc(F)c4)c3)CC2)c1C	i	i	i	i	-97	-117
O=C(CSc1cccc[n+]1[O-])Nc1ccc([N+](=O)[O-])cc1Cl	i	i	i	i	i	i
OCCC1CN(Cc2ccc(F)cc2)CCN1CCCc1ccccc1 (stereo not given)	i	i	i	i	?	i
Cc1ccc(C2CC(c3cccs3)=NN2C(=O)c2ccco2)o1 (stereo not given)	i	28µM	i	i	i	i
O=C(Nc1cccc(-c2cccc(F)c2)c1)C1CCN(Cc2ccc(CO)o2)CC1	i	i	i	i	i	i
COc1ccc(C(=O)C2CCCN(Cc3cccn3-c3ccc(Cl)cn3)C2)c(OC)c1 (stereo not given)	i	i	i	i	-73	i
CN(Cc1ccccc1)C(=O)C1CCN(S(=O)(=O)c2ccc(-n3cnnn3)cc2)CC1	i	i	i	i	i	i
CCOC(=O)C1=CCC(c2ccc(C#N)cc2)N(S(=O)(=O)c2ccc(C)cc2)C1 (stereo not given)	i	i	i	i	nt	nt
COc1ccc(-n2c(COc3ccc(Cl)cc3)nnc2SCc2ccc(C#N)cc2)cc1	i	i	i	i	-79	i
C=CCNC(=O)CN1CCC(c2nc3cc(C)c(C)cc3[nH]2)CC1	i	i	i	i	i	i
CCCCN(C)C(=O)c1nc2ccccn2c1CN1CCN(C/C=C/c2ccccc2)CC1	i	i	i	i	-102	i
Cc1ccc(C)c(N2CCN(C(=O)c3cc4ccccc4oc3=O)CC2)c1	i	i	i	i	i	i
Cc1ccc(C(c2nnnn2Cc2cccs2)N2CCN(Cc3ccc4c(c3)OCO4)CC2)cc1 (stereo not given)	i	i	i	i	-95	-110
CN(C)CCCNc1ncnc2sc(-c3ccccc3)cc12	i	i	i	i	-89	i
C[C@H](CO)N1C[C@H](C)[C@@H](CN(C)S(=O)(=O)c2ccccc2)Oc2c(NC(=O)NC3CCCCC3)cccc2C1=O	i	i	i	i	-166	i
O=C1S/C(=C/c2ccc(N3CCOCC3)o2)C(=O)N1Cc1ccc(F)cc1	?	i	i	i	i	i
